Measured values published in PubChem BioAssay.
Active and inactive are the calls of the source. How the calls were made is not given here.

assay: inhibition of 3D7 malaria parasite growth – strain 3D7 (AID 2306);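 further: 0% = DMSO wells and 100% = chloroquine plus artemisinin control wells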; conditions: P. falciparum 3D7 erythrocytic growth, LDH absorbance, 72 h; at 2 µM; hits give high values

Which growth inhibition does the source give for O=C(/C=C/c1cccc(C(F)(F)F)c1)NCCCCCN1CCC(c2c[nH]c3ccccc23)CC1 here?
Its growth inhibition is 90% (active).

With CC(C)CCN1CCCN(Cc2cccc(NC(=O)c3cc4ccccc4s3)c2)CC1 as the compound, how does the growth inhibition read?
The growth inhibition was 96% (active).

For CNCCNCc1ccc(-c2ccc(-c3nc4c(C)cccc4[nH]3)cc2)cc1, which growth inhibition is on record?
Its growth inhibition is 96% (active).

For CS(=O)(=O)CCNCc1cccc(-c2cc3c(Nc4ccc5c(cnn5Cc5ccccc5)c4)ncnc3s2)c1, which growth inhibition is on record?
Its growth inhibition is 101% (active).

For Cc1cc(N2CCCC2)nc(Nc2ccc(NC(=O)c3ccccc3)cc2)n1, which growth inhibition is on record?
Its growth inhibition is 100% (active).

With CN1C[C@@H](c2ccccc2)c2cc(O)c(CN3CCCCC3)cc2C[C@H]1Cc1ccccc1 as the compound, how does the growth inhibition read?
Its growth inhibition is 99% (active).

With CN(Cc1cccc(C#N)c1)C1CCN(c2cc(NC(=O)c3ccc(F)cc3)ccn2)CC1 as the compound, how does the growth inhibition read?
Its growth inhibition is 97% (active).

For CCC1N=C(N)N=C(N)N1OCCCOc1c(Cl)cc(Cl)cc1Cl (stereo unspecified), which growth inhibition is on record?
The growth inhibition was 95% (active).

Which growth inhibition does the source give for O=c1c2c([nH]c3cc(Cl)ccc13)CCCC2 here?
Its growth inhibition is 96% (active).

Which growth inhibition does the source give for COc1cc(F)c2nccc([C@@H](O)CN3CCC(NCc4nc5c(F)cccc5[nH]4)CC3)c2c1 here?
The growth inhibition was 99% (active).

Which growth inhibition does the source give for Cc1cc(NC(=O)Nc2ccc(I)c(OCCN(C)C)c2)ccc1Br here?
Its growth inhibition is 101% (active).

For Cc1c(-c2cccc(NC(=O)C(C)(C)Oc3ccc(Cl)cc3)c2)nc2ncccn12, which growth inhibition is on record?
Its growth inhibition is 98% (active).

With CCS(=O)(=O)c1ccc(-c2cnc3[nH]cc(-c4ccc(N)cc4)c3c2)cc1 as the compound, how does the growth inhibition read?
The growth inhibition was 92% (active).

Which growth inhibition does the source give for COc1ccc(C)c(Nc2ccnc(Nc3ccc(-c4cnc[nH]4)cc3)n2)c1 here?
Its growth inhibition is 97% (active).

For Oc1ccc(CCNc2nc(NCCCOc3ccccc3-c3ccc(C(F)(F)F)cc3)nc(N3CCNCC3)n2)cc1, which growth inhibition is on record?
The growth inhibition was 101% (active).

Which growth inhibition does the source give for CCCn1c(=N)c(C(=O)NCCc2ccccc2)cc2c(=O)n3cccc(C)c3nc21 here?
The growth inhibition was 100% (active).

Which growth inhibition does the source give for CN(C)c1ccc(-c2ccc(C(=O)NC3CCN(Cc4ccc(F)cc4)CC3)s2)cc1 here?
The growth inhibition was 87% (active).

Which growth inhibition does the source give for CC(=O)N[C@@H]1c2cc(C(C)=O)ccc2OC(C)(C)[C@@H]1O here?
Its growth inhibition is 97% (active).

Which growth inhibition does the source give for COc1cccc(-c2cnc(N)c(-c3nc4ccc(C(F)(F)F)cc4[nH]3)c2)c1 here?
Its growth inhibition is 99% (active).

For COc1ccc(CNC(=O)Nc2cc3cc(-c4ccc(CN5CCCC5)cc4)ccc3n3c(C)nnc23)cc1, which growth inhibition is on record?
The growth inhibition was 101% (active).

Which growth inhibition does the source give for O=C(Cc1cn(-c2ccccc2)nc1-c1ccc(Cl)cc1)Nc1nccs1 here?
The growth inhibition was 88% (active).

With COc1cccc(CN(C(=O)Nc2ccccc2F)[C@H]2C[C@H]3C(=O)Nc4cc(F)ccc4C(=O)N3C2)c1 as the compound, how does the growth inhibition read?
Its growth inhibition is 93% (active).

For Cc1cc(NN=Cc2ccc([N+](=O)[O-])cc2)c2ccc(F)cc2n1, which growth inhibition is on record?
Its growth inhibition is 101% (active).

With N#Cc1cccc(-c2cccc(C(=O)NC3CCC(CCN4CCc5ccc(C#N)cc5CC4)CC3)c2)c1 (stereo unspecified) as the compound, how does the growth inhibition read?
Its growth inhibition is 99% (active).

For Cc1cc(NC(=O)Nc2ccc3nccc(N4CCN(C)CC4)c3c2)ccc1Br, which growth inhibition is on record?
Its growth inhibition is 101% (active).

With O[C@@H](c1ccccc1)[C@@H]1CN(CCc2ccccc2)CC[C@@]1(O)c1ccccc1 as the compound, how does the growth inhibition read?
The growth inhibition was 97% (active).
